Source: PubChem BioAssay
Shown are actives, neighbours in structure and some others; about 3.8% of the full set was active somewhere.
PfHsp90 yeast 2 – growth inhibition of PfHsp90-expressing yeast, primary screen, antimalarial PfHsp90 inhibitor project, S. cerevisiae, BacTiter-Glo luminescence, single point, set 2; inhibition, % at 9.4 µM; 0.32% of 310,000 active; BacTiter-Glo ATP, 48 h; yeast lacking PDR1 and PDR3 efflux regulators;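 active means every replicate shows inhibition above about 80%, whatever the replicate mean, limit read from the data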;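 further: 0% = DMSO neutral controls and 100% = 20 µM radicicol positive controls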
tim10-1 inh – growth inhibitors of tim10-1 mutant yeast, primary screen, luminescence, uHTS; S. cerevisiae tim10-1 ts strain growth, BacTiter-Glo, 24 h; inhibition, % at 20 µM; 2.2% of 330,000 active;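 active means inhibition of at least 40%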;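 further: mutant grown at 25 °C; 0% = DMSO wells with yeast and 100% = wells holding no yeast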
TIM10 inh – growth inhibitors of isogenic TIM10 control yeast, primary screen, counter-screen for tim10-1 yeast inhibitor project, luminescence, uHTS. S. cerevisiae TIM10 strain growth, BacTiter-Glo luminescence, 24 h. inhibition, % at 10 µM. 1.4% of 330,000 active. AID 463195, 2010;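 active means inhibition of 40% or more at the single tested concentration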;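 further: wild-type TIM10 isogenic control strain grown at permissive 25 °C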
tim23-1 inh – growth inhibitors of tim23-1 mutant yeast, primary screen, luminescence, uHTS. 1.3% of 330,000 active. S. cerevisiae tim23-1 growth, BacTiter-Glo luminescence, 24 h. inhibition, % at 20 µM;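 active means growth inhibition of the mutant yeast at or above 50%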;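 further: temperature-sensitive mutant grown at 25 °C; plate controls were DMSO-treated mutant yeast for no effect and medium wells lacking yeast for full effect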
B2AR ag – beta2AR agonists driving receptor internalization, primary screen, cell-based, FAP fluorogen, flow cytometry. Beta-2 adrenergic receptor (Homo sapiens), P07550. Am2.2-beta2AR cells. response, % (concentration not given with the values). 0.43% of 340,000 active;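 active means response above a set limit, near 3 SD of response in nonfluorescent compounds, cut at about 42% in these data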
Target sequence (P07550 whole entry, looked up): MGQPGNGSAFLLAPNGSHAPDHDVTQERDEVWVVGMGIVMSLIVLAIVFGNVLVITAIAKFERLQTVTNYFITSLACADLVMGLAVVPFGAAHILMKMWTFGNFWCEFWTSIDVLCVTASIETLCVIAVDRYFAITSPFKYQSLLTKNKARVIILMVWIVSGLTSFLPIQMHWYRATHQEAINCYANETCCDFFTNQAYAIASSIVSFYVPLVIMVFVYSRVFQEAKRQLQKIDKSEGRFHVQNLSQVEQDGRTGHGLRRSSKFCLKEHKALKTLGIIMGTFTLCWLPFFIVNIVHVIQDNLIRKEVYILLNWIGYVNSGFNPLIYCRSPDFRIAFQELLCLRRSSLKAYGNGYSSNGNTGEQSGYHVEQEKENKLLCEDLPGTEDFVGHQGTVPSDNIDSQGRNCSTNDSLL
tim10-1 conf – growth inhibitors of tim10-1 mutant yeast, confirmation, single concentration, luminescence, S. cerevisiae | 56% of 7,400 active | AID 463213, 2010 | shares compounds with tim10-1 inh | S. cerevisiae tim10-1 ts strain growth, BacTiter-Glo, 24 h | inhibition, % at 20 µM;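 active means inhibition of yeast growth at or above a set limit in either of two repeat tests at 20 µM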;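 further: tim10-1 mutant grown at permissive 25 °C to find synthetic lethal compounds; 0% = DMSO yeast wells and 100% = medium wells without yeast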
TIM10 conf – growth inhibitors of wild-type TIM10 yeast, confirmation, counter-screen for tim10-1 synthetic lethality project, single concentration, luminescence, S. cerevisiae; inhibition, % at 10 µM; AID 463215, 2010; 63% of 4,600 active; S. cerevisiae tim10 strain growth, BacTiter-Glo luminescence, 24 h; shares compounds with TIM10 inh;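 active means inhibition of yeast growth at or above a set limit in either of two replicates at 10 µM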;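 further: this counterscreen used the strain with wild-type TIM10; 0% = yeast with DMSO and 100% = medium wells lacking yeast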
tim23-1 conf – tim23-1 mutant yeast growth inhibitors, confirmation, luminescence, single concentration. 83% of 4,400 active. shares compounds with tim23-1 inh. S. cerevisiae tim23-1 growth, BacTiter-Glo luminescence, 24 h. inhibition, % at 20 µM;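 active means inhibition above about 39% in either of two replicate wells at 20 µM, limit read from the data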;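 further: temperature-sensitive tim23-1 mutant grown at 25 °C; 0% = DMSO wells with yeast and 100% = medium wells without yeast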
Active calls of the source: *; ? = inconclusive; . = no result given.

SMILES	PfHsp90 yeast 2	tim10-1 inh	TIM10 inh	tim23-1 inh	B2AR ag	tim10-1 conf	TIM10 conf	tim23-1 conf
Oc1ccc(-c2nccc(-c3ccc(F)cc3)n2)cc1	-31.7	51.9*	34.2	62.2*	-10.8	53.8*	.	-15.8
Cc1cc(N/N=C/c2ccc(Cl)cc2)nc(NCc2ccccc2)n1	1.1	47.7*	11.5	74.5*	11.9	41.1*	.	36.5
CN(CCOc1ccc(Cl)cc1)C(=O)c1cccc(S(=O)(=O)N2CCN(c3ccccc3)CC2)c1	0.8	.	.	.	-13.3	.	.	.
CCN(CC)c1ccc2nc3ccc(N)cc3[n+](-c3ccccc3)c2c1	59.4	57.3*	35.6	59.3*	15.9	42.8*	.	56.9*
CC(Oc1ccc(Cl)cc1Cl)C(=O)NC1=NN(c2ccccc2)C(=O)C1 (stereo unspecified)	.	52.2*	10.9	61.3*	2.2	33.4*	.	-52.1
Cc1ccc(-c2nc3ccccc3c(=O)n2O)cc1	24.1	17.6	-2.3	43.4	7.9	.	.	.
Cc1ccccc1N1CCN(S(=O)(=O)Cc2ccccc2)CC1	5.0	36.6	25.7	40.1	5.3	.	.	.
C[C@H]1CN=C(N(C)C)N1CC1CCCCC1	4.9	5.4	6.0	1.8	-0.5	.	.	.
O=C(OCn1ncc(Cl)c(Cl)c1=O)c1ccc(C(F)(F)F)cc1	51.9	75.2*	42.2*	77.9*	3.6	74.0*	41.4*	78.7*
COc1ccccc1C1CC(c2ccccc2)=NN1C(=O)c1ccccc1 (stereo unspecified)	-4.2	41.8*	39.0	62.2*	12.6	45.5*	.	52.5*
CC#CC(=O)N1CCC(CO)(CCc2ccccc2)CC1	-22.5	6.3	-14.3	13.3	-3.2	.	.	.
O=[N+]([O-])c1ccc(N=Nc2ncc[nH]2)cc1	-5.4	44.6*	44.1*	51.9*	-288.6	30.5	33.0*	-24.4
COc1ccccc1/C=C(\C#N)C(=O)c1cccn1C	13.3	43.2*	22.0	58.5*	8.7	29.5	.	50.1*
CC(C)NC(=O)CN1C(=O)c2cccc3cccc1c23	14.3	-13.3	-1.5	-5.1	15.7	.	.	.
N#C/C(=C\c1cc(Cl)cc(Cl)c1O)C(=O)NC1CCCCC1	-20.6	49.3*	38.4	54.0*	3.1	28.9	.	57.7*
COc1ccc(-c2cc3nc(C)n(N)c(=O)c3s2)cc1	?	64.8*	58.2*	69.3*	-1.1	66.2*	47.9*	68.2*
O=C(Nc1ccccc1N1CCCC1)c1ccc([N+](=O)[O-])o1	-3.0	65.0*	52.5*	66.2*	-6.5	54.8*	44.7*	66.2*
O=C(c1nnsc1S(=O)c1ccc(Cl)cc1)N1CCOCC1 (stereo unspecified)	-31.1	60.5*	33.3	57.4*	29.4	42.4*	.	90.0*
Nc1nn2cc(-c3ccc(Br)cc3)nc2c2ccccc12	-3.4	40.8*	59.5*	77.2*	2.6	65.1*	65.0*	82.5*
COC(=O)C1=C(C)N(c2ccc(Cl)c(Cl)c2)C(=O)C1	-14.8	45.9*	43.4*	59.0*	5.9	47.1*	38.8*	50.4*
COc1ccc(/C=C\C(=O)c2c(O)ccc3c(C)cc(=O)oc23)cc1OC	-18.4	53.3*	46.6*	54.3*	26.4	50.3*	50.5*	52.2*
CCN(CC)CCN(C(=O)CCS(=O)(=O)c1ccccc1)c1nc2cc(C)cc(C)c2s1	2.0	50.9*	44.1*	54.8*	10.1	28.8	29.6*	39.0*
Cn1c(=O)c(C(=O)NCc2ccc(F)cc2)c(O)c2ccccc21	-3.1	4.2	9.1	41.2	-2.5	.	.	.
O=C(O)CSc1ncnc2scc(-c3ccccc3)c12	-2.0	4.6	9.7	10.3	5.7	.	.	.
CN(C)CCNc1ncnc2c1sc1nc(N3CCOCC3)c3c(c12)CC(C)(C)SC3	30.1	18.5	29.5	17.9	21.0	.	.	.
SMILES	PfHsp90 yeast 2	tim10-1 inh	TIM10 inh	tim23-1 inh	B2AR ag	tim10-1 conf	TIM10 conf	tim23-1 conf
O=C(OCc1nnc(-c2ccccc2)o1)c1ccc([N+](=O)[O-])s1	12.6	57.3*	79.2*	55.5*	1.3	68.4*	86.0*	72.8*
Cc1ccc2c(c1)N(CC(=O)N1CCCCC1)C(=O)C(C)O2 (stereo unspecified)	1.4	-15.6	-9.4	6.8	-5.0	.	.	.
Cc1ccc(C)c(NC(=S)N/N=C2/CCCCc3ccccc32)c1	-35.4	54.3*	44.6*	56.6*	-1.2	35.1*	-1.3	43.8*
CC(=O)OCCCN1c2ccccc2Nc2nnc(-c3ccccc3)cc21	-9.1	46.8*	51.5*	50.8*	-2.7	31.9*	30.0*	48.8*
Cc1cccc(-c2cc3nc4c(c(NCc5ccco5)n3n2)CCCC4)c1	9.7	53.0*	26.6	53.8*	2.7	33.7*	.	56.5*
c1ccc(-c2nc(-n3ccnc3)nc(-n3ccnc3)n2)cc1	.	21.4	-28.7	47.9	5.8	.	.	.
COc1cc2cnc(-c3ccccc3)c(C(=O)c3ccc(OCc4ccccc4)cc3)c2cc1OC	-15.8	19.7	10.6	31.1	-3.0	.	.	.
COC(=O)C1=C(CS(=O)(=O)c2cc(OC)ccc2OC)NC(=O)NC1c1ccc(O)c(OC)c1 (stereo unspecified)	-20.8	-5.8	6.1	6.2	0.3	.	.	.
CCOc1ccccc1N1CC(C(=O)Nc2cc(S(=O)(=O)N3CCOCC3)ccc2OC(C)C)CC1=O (stereo unspecified)	.	.	.	.	-7.6	.	.	.
NN(Cc1ccccc1)C(=S)Nc1ccc(Cl)c(Cl)c1	6.0	41.2*	49.6*	71.4*	14.5	66.2*	51.1*	68.8*
O=C1CCC/C1=c1\s/c(=C/c2cccnc2)c(=O)n1-c1ccccc1	.	.	.	.	-10.3	.	.	.
O=C(COC(=O)Cc1n[nH]c(=O)c2ccccc12)Nc1c(Br)cc([N+](=O)[O-])cc1Br	-19.5	.	.	.	-1.4	.	.	.
CCOc1ccc(C(=O)NCC(=O)NCC(c2ccco2)N2CCCCC2)cc1 (stereo unspecified)	2.2	-13.2	2.1	-8.9	-0.8	.	.	.
CCCCn1c(N)c(N(CCOC)C(=O)CSc2nnc(C)n2-c2ccc(OC)cc2)c(=O)[nH]c1=O	-1.7	-1.6	-0.5	-9.9	2.9	.	.	.
O=C(COc1ccc(Br)cc1CO)Nc1ccc(S(=O)(=O)N2CCCCC2)cc1	-34.2	40.3*	39.2	53.4*	-7.0	49.7*	.	60.8*
